Screening results: PubChem, National Center for Advancing Translational Sciences (NCATS)
FLuc inh = blocks Photinus pyralis firefly luciferase activity; P08659; purified firefly luciferase, luminescence, 8 min; Potency, µM (doses to about 57.1 µM), for inactives: at the top dose activity change, negative = inhibition, hits mostly inhibitors; actives 2.2% (n = 72,000); AID 411; further: on the % scale 0 is the no-effect control and ±100 the full control effect; nearly all actives have a fitted effect of over 40% in size
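Luminescence read-out after 8 min at room temperature; enzyme reaction used luciferin plus 10 uM ATP (linear range) in imidazole buffer pH 7.2 with KCl, MgCl2, Tween 20 and BSA. Each sample was run as a titration.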
PK Bst = pyruvate kinase (B. stearothermophilus) modulation; purified pyruvate kinase, luminescence ATP production; ribose 5-phosphate activator present at AC10; Potency, µM; actives 1.2% (n = 51,000); AID 361; in the data active means potency below about 11 µM; inconclusive means mostly about 12 µM to 25 µM;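 the screen sought inhibitors and activators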;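 further: scaled between full activation by ribose 5 phosphate and full inhibition by luteolin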
ERK AVP inh = inhibitors of vasopressin-stimulated ERK signaling pathway. HEK293-V1b, vasopressin-stimulated pERK AlphaScreen. Potency, µM (series often up to 57.5 µM), without a hit: at the top dose activity, negative = inhibition, usual class: inhibitors. actives 0.99% (n = 72,000). AID 995; further: on the % scale 0 is the no-effect control and ±100 the full control effect; nearly all actives have a fitted effect of over 55% in size
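Phosphorylated ERK1/2 detected via AlphaScreen bead proximity in lysates of V1b-expressing HEK293 cells given 25 nM vasopressin for 5 min after 30 min compound exposure (37 °C). AC50 from Hill equation; basal DMSO 0%, vasopressin 100%.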
GBA activity = alters purified human glucocerebrosidase activity; actives 1.1% (n = 48,000); Potency, µM; purified enzyme, resorufin glucoside fluorescence (screen aimed at inhibitors), 20 min; AID 360; P04062; in the data active means potency below about 15 µM; inconclusive means mostly about 16 µM to 33 µM;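 further: the screen sought inhibitors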
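Wild-type enzyme at 0.2 nM final in 50mM citric acid/KH2PO4, 10mM sodium taurocholate, 0.01% tween-20, pH 5.9, with resorufin beta-D-glucopyranoside at 30 uM final. Compounds titrated, 20 min at RT, red fluorescence read; AC50 from titration.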
Starred values were filed as active, the others as inactive; [ ] = another dose, or the depositor's remark. Compounds with a hit are over-represented: about 3.9% of the library has one in this group of screens. Unless noted, the call rests on the fitted dose curve; in most records, active means well fitted curve in the direction sought with a large enough effect; inconclusive means small, poorly fitted or top-dose-only effect, or another doubt; inactive means no such curve, though single readings can be large; an effect the other way counts as inactive or inconclusive. Potency means the concentration at half of the fitted maximal effect.

For O=C(Cc1cc(=O)[nH]c(=O)[nH]1)NCCN1CCOCC1 the results were FLuc inh 7.9µM*.
Screening O=C(O)CNC(=O)[C@@H](CS)Cc1ccccc1 returned FLuc inh 10%[25.5 µM] and ERK AVP inh 13%[25.7 µM].
`COC(=O)c1ccc(NC(=O)c2ccc3c(c2)OCO3)cc1` gave FLuc inh -7%, PK Bst >57, ERK AVP inh -17% and GBA activity >77.
Screening O=C1[C@@H]2[C@H]3C(=CC[C@@H]2C(=O)N1Cc1ccccc1)C1(OCCCO1)[C@H]1O[C@@H]1[C@H]3O returned FLuc inh 1%[11.4 µM] and ERK AVP inh 7%[11.5 µM].
COc1ccc2c(=O)c(-c3ccccc3)coc2c1 was read as ERK AVP inh 31%.
COc1ccc2c(-c3cccnc3)cc(=O)[nH]c2c1 was read as FLuc inh 2%, PK Bst >57, ERK AVP inh -18% and GBA activity 8.9*.
O=C(CSc1nc2ccccc2c(=O)[nH]1)c1ccc(O)c(O)c1 was read as FLuc inh 3%, PK Bst >57 and ERK AVP inh 16µM*.
NC1=NC2(CCC(c3ccccc3)CC2)n2c(nc3ccccc32)N1 (centres undefined) was read as FLuc inh 1%, PK Bst >57, ERK AVP inh 18% and GBA activity 15*.
CCOc1ccc2nc(NC(=O)COC)sc2c1 was read as FLuc inh 20µM*, PK Bst inactive, ERK AVP inh -10% and GBA activity >77.
For CCc1nnc(NC(=O)c2cccc(S(=O)(=O)N3CCN(c4ccccc4)CC3)c2)s1 the results were FLuc inh 0%, PK Bst >57, ERK AVP inh 0% and GBA activity 9.8*.
Screening COc1ccc(-c2n[nH]c(C)c2-c2ccc(Cl)cc2)c(O)c1OC returned FLuc inh -3%, PK Bst >57, ERK AVP inh 25µM* and GBA activity >77.
For COC(=O)c1c(C)[nH]c(C(=O)COC(=O)Cc2ccc3c(c2)OCCO3)c1C the results were FLuc inh -2%, PK Bst >57, ERK AVP inh -22% and GBA activity 15*.
Screening C[C@H]1CN(CCO)CCN1c1ccccc1 returned FLuc inh 2%[11.4 µM] and ERK AVP inh 48%[11.5 µM].
`COCCNC(=O)c1noc2c1CCc1cc(OC)ccc1-2` gave FLuc inh 13µM*, ERK AVP inh 20% and GBA activity >77.
Screening c1ccc(-c2ccc(-c3nc(-c4ccncc4)no3)cc2)cc1 returned FLuc inh 3.2µM* and ERK AVP inh 15%.
Cc1ccc(OCc2nc(C#N)c(NCCCn3ccnc3)o2)cc1 was read as FLuc inh 1%, PK Bst >57 and ERK AVP inh -3%.
For S=c1nc(-c2nc(=S)[nH]c3c2CCCCCCCCCC3)c2c([nH]1)CCCCCCCCCC2 the results were FLuc inh 2%[11.4 µM] and ERK AVP inh 10%[11.5 µM].
Screening Clc1ccc(-c2nn3cnnc3s2)c(Cl)c1 returned FLuc inh -4%, PK Bst 10*, ERK AVP inh -15% and GBA activity >77.
CC1(C(=O)Nc2nccs2)Cc2ccccc2C(=O)O1 (centres undefined) was read as FLuc inh 0%, PK Bst inactive, ERK AVP inh 25µM* and GBA activity >77.
N=C(N)SCc1ccc(Cl)cc1Cl (tested in a mixture with another compound) was read as FLuc inh 1%[11.4 µM] and ERK AVP inh 6%[11.5 µM].
`O=Nc1c2nc3ccccc3n(O)c-2c2ccccc12` gave FLuc inh -6%, PK Bst 7.3*, ERK AVP inh inconclusive and GBA activity >77.
Screening NC1=NC2(CCN(Cc3ccccc3)CC2)n2c(nc3ccccc32)N1 returned FLuc inh -2%, PK Bst 6.9*, ERK AVP inh -10% and GBA activity 3.7*.
For COc1cccc(NC(=O)CN2CCN(S(=O)(=O)c3ccc(C(C)C)cc3)CC2)c1 the results were FLuc inh 0%, PK Bst >57, ERK AVP inh 20% and GBA activity inconclusive.
O=C(NC1CC1)c1cccc(Nc2ccc(-c3ccc4c(c3)OCCO4)nn2)c1 was read as FLuc inh 2µM*, PK Bst 1.5*, ERK AVP inh 10% and GBA activity >77.
For CN(C(=O)c1c(O)c2ccccc2n(C)c1=O)c1ccccc1 the results were FLuc inh 25µM* and ERK AVP inh 0%.
